Measured values: PubChem BioAssay (NCATS)
Results filed as inconclusive are left out. Unmarked numbers belong to inactive results. Activity calls are given as the source filed them. The call rests on the fitted dose curve; in most records, active means well fitted cell-killing curve with a large enough effect; inconclusive means small, poorly fitted or top-dose-only effect; inactive means flat fitted curve, though single readings scatter.

Test: qHTS of pediatric cancer cell lines to identify multiple opportunities for drug repurposing: Primary screen for BT-12 cells (AID 1347101); further: nearly all actives have a fitted effect of over 25% in size;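 on activity change, negative = cytotoxic: plate controls were DMSO for no effect and bortezomib positive control for full effect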
Details: BT-12 viability, CellTiter-Glo luminescence, 48 h; series mostly up to 57.3 µM; activity change, negative = cytotoxic: at the top concentration
In short: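 Cells (500-1,000/well) rested 5 h, then received compounds for 48 h; metabolically active cells were measured by CellTiter-Glo luminescence. Final concentrations spanned up to 46 µM (MIPE, 11-point) or 0.59 nM-46 µM (NPC, 8-point) in primary screens, 11-point in follow-ups.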
Potency means the concentration at half of the fitted maximal effect.

Structure (SMILES)	activity change, negative = cytotoxic	Potency
NC(Cc1ccc(Cl)cc1)C(=O)O (centres undefined)	7.02% [at 0.745 µM]	
CCCCCN(CCCCC)C(=O)C(CCC(=O)O)NC(=O)c1ccc(Cl)c(Cl)c1 (centres undefined)	6.79%	
CCO/C([O-])=N/c1c[n+](N2CCOCC2)no1	5.69%	
CCN(CC)CCOCCOC(=O)C1(c2ccccc2)CCCC1	-7.13%	
CSc1ccc(C(=O)c2[nH]c(=O)[nH]c2C)cc1	2.12%	
CCn1cc(C(=O)O)c(=O)c2cc3c(cc21)OCO3	1.7% [at 20.1 µM]	
CN(C)CCN(Cc1cccs1)c1ccccn1	2.81%	
CC(C)(C)NCC(O)c1cc(O)cc(O)c1 (centres undefined)	9.36%	
CN(C)C(=O)Oc1cccc([N+](C)(C)C)c1	13.2%	
COc1ccc(CN(CCN(C)C)c2ccccn2)cc1	-8.05%	
O=c1[nH]c(=O)n([C@H]2C[C@H](O)[C@@H](CO)O2)cc1Br	-18.3%	
C[C@]12C=CC(=O)C=C1CC[C@H]1[C@@H]3C[C@@H](O)[C@](O)(C(=O)CO)[C@@]3(C)C[C@H](O)[C@@]12F	3.34%	
CC(N=C(NC#N)Nc1ccncc1)C(C)(C)C (centres undefined)	-13.5%	
CC(=O)[C@]1(O)Cc2c(O)c3c(c(O)c2[C@@H](O[C@H]2C[C@H](N)[C@H](O)[C@H](C)O2)C1)C(=O)c1ccccc1C3=O		550 nM (active)
NC/C=C/C(=O)O	3%	
Nc1c2c(nc3ccccc13)CCCC2O (centres undefined)	12.2%	
OCCN1CCN(CCCN2c3ccccc3C=Cc3ccccc32)CC1	-17%	
Cc1cccc(C)c1NC(=O)C(C)N (centres undefined)	4.88%	
C[C@]12CCC(=O)C=C1CC[C@@H]1[C@@H]2C(=O)C[C@@]2(C)[C@H]1CC[C@]2(O)C(=O)CO	11.7%	
